Experimental data published in PubChem BioAssay (Tox21).
Records with an inconclusive call do not appear. Calls of active or inactive are those of the source. Unless noted, the call rests on the fitted dose curve.

Experiments:
[1] = target: Peroxisome proliferator-activated receptor delta (Homo sapiens) (UniProt Q03181); assay: qHTS assay to identify small molecule agonists of the peroxisome proliferator-activated receptor delta (PPARd) signaling pathway (AID 743212)
Method in brief: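 A PPARd-bla HEK293H line with beta-lactamase under an Upstream Activator Sequence is treated with compounds at 37 C. Substrate loading for 2 h at room temperature precedes the fluorescence measurement.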

[2] = qHTS assay to identify small molecule antagonists of the peroxisome proliferator-activated receptor delta (PPARd) signaling pathway - cell viability counter screen (AID 743213; active means well fitted curve in the direction sought with a large enough effect in the repeat runs; an effect the other way counts as inactive or inconclusive; further: nearly all actives have a fitted effect of over 50% in size)
Method in brief: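 Viability counter-screen, qHTS format: PPARd-bla HEK293H, L165041 300 nM final, 17 h compound exposure at 37 C, CellTiter-Glo luminescence after 30 min RT.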

[3] = target: Peroxisome proliferator-activated receptor delta (Homo sapiens) (UniProt Q03181); assay: qHTS assay to identify small molecule antagonists of the peroxisome proliferator-activated receptor delta (PPARd) signaling pathway (AID 743215; active means well fitted inhibition curve with a large enough effect in the signal ratio in the repeat runs, not every such curve was filed as active; the % refers to the signal ratio;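 further: cells stimulated with agonist L165041 at 300 nM final during compound exposure; series mostly up to about 62 µM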)
Method in brief: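 PPARd UAS-bla HEK293H cells were pre-incubated 5 h at 37 C, then given test compounds in DMSO plus agonist L165041 (300 nM final). After 17 h at 37 C, beta-lactamase FRET substrate was added; fluorescence read after 2 h at room temperature.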

[4] = qHTS assay to identify small molecule antagonists of the farnesoid-X-receptor (FXR) signaling pathway - cell viability counter screen (AID 743221; active means well fitted cell-killing curve with a large enough effect in the repeat runs, not every such curve was filed as active; further: nearly all actives have a fitted effect of over 50% in size)
Method in brief: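 In GeneBLAzer FXR-UAS-bla HEK 293T cells stimulated with 50 uM chenodeoxycholic acid (final), compounds acted for 16 h at 37 C. Viability was assessed afterwards by CellTiter-Glo luminescence.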

[5] = target: Vitamin D3 receptor (Homo sapiens) (UniProt P11473); assay: qHTS assay to identify small molecule agonists of the vitamin D receptor (VDR) signaling pathway (AID 743222)
Method in brief: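 VDR-bla cells were plated 4 h at 37C/5% CO2, then exposed to compounds in DMSO for 16 h. After LiveBLAzer B/G FRET substrate addition and 2 h at room temperature, beta-lactamase reporter fluorescence was read.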

[6] = target: Vitamin D3 receptor (Homo sapiens) (UniProt P11473); assay: qHTS assay to identify small molecule antagonists of the vitamin D receptor (VDR) signaling pathway (AID 743223; active means well fitted inhibition curve with a large enough effect in the signal ratio in the repeat runs, not every such curve was filed as active; the % refers to the signal ratio)
Method in brief: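 Agonist 1alpha,25-dihydroxyvitamin D3 (3 nM in well) was added with each compound to VDR-bla cells preincubated 4 h. Cells stood 16 h at 37C, then FRET substrate 2 h at room temperature; fluorescence intensity recorded.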

[7] = qHTS assay to identify small molecule agonists of the vitamin D receptor (VDR) signaling pathway - cell viability counter screen (AID 743224; active means well fitted curve in the direction sought with a large enough effect in the repeat runs; an effect the other way counts as inactive or inconclusive; further: series mostly up to about 63 µM; nearly all actives have a fitted effect of over 50% in size)
Method in brief: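 VDR-bla cells were preincubated 4 h at 37C/5% CO2, then exposed to compounds for 16 h. After the 2 h room-temperature bla FRET read, CellTiter-Glo was added to the same wells and luminescence read after 30 min.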

[8] = qHTS assay to identify small molecule antagonists of the vitamin D receptor (VDR) signaling pathway - cell viability counter screen (AID 743225; active means well fitted curve in the direction sought with a large enough effect in the repeat runs; an effect the other way counts as inactive or inconclusive; further: nearly all actives have a fitted effect of over 50% in size)
Method in brief: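 Luminescent cell viability (CellTiter-Glo) in VDR-bla HEK 293T cells after 16 h compound exposure at 37C in the presence of 3 nM final 1-alpha,25-dihydroxy vitamin D3.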

[9] = qHTS assay to identify small molecule agonists of the NFkB signaling pathway - cell viability counter screen (AID 1159515); further: series mostly up to about 61 µM; nearly all actives have a fitted effect of over 55% in size
Method in brief: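 NFkB-bla ME-180 cells, 2,000/well, were plated overnight at 37 C, 5% CO2, then exposed to compounds in DMSO for 5 hr. After the bla FRET read, CellTiter-Glo was added to the same wells; luminescence was read after 30 min at room temperature.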

[10] = qHTS assay to identify small molecule agonists of the endoplasmic reticulum stress response signaling pathway (AID 1159516; active means well fitted activation curve with a large enough effect in the signal ratio in the repeat runs, not every such curve was filed as active; the % refers to the signal ratio)
Method in brief: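 CellSensor ESRE-bla HeLa cells, carrying a beta-lactamase reporter driven by the ER stress response element, were plated overnight and exposed to compounds for 5 hr at 37 C. Reporter activity was read as FRET substrate fluorescence after 2 hr at room temperature.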

[11] = qHTS assay to identify small molecule agonists of the endoplasmic reticulum stress response signaling pathway - cell viability counter screen (AID 1159517)
Method in brief: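 CellTiter-Glo was added to wells already read for beta-lactamase FRET, and luminescence was recorded 30 min later. Cells: ESRE-bla HeLa, 1,500 per well, compound exposure 5 hr at 37 C.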

[12] = qHTS assay to identify small molecule antagonists of the retinoid-related orphan receptor gamma (ROR-gamma) signaling pathway - cell viability counter screen (AID 1159520; active means well fitted curve in the direction sought with a large enough effect in the repeat runs; an effect the other way counts as inactive or inconclusive; further: nearly all actives have a fitted effect of over 50% in size)
Method in brief: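 Tet-on ROR gamma CHO cells (1,000/well) were plated 4 hr, given compounds in DMSO for 2 hr at 37 C, then induced with 1 uM final doxycycline for 16 hr. Viability was read as ATP by CellTiter-Glo luminescence after 30 min.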

[13] = target: Nuclear receptor ROR-gamma (Homo sapiens) (UniProt P51449); assay: qHTS assay to identify small molecule antagonists of the retinoid-related orphan receptor gamma (ROR-gamma) signaling pathway (AID 1159521; active means well fitted curve in the direction sought with a large enough effect in the repeat runs; an effect the other way counts as inactive or inconclusive)
Method in brief: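 CHO cells expressing RORγ under a TET-on promoter, luciferase under RORE control. Dox 1 uM final, 16 h; compounds added 2 h prior. Luminescence decrease measured.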

[14] = qHTS assay to identify small molecule agonists of the AP-1 signaling pathway - cell viability counter screen (AID 1159525); further: nearly all actives have a fitted effect of over 55% in size
Method in brief: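 ME-180 AP-1-bla, 2500 cells/well, Opti-MEM + 0.5% dialyzed FBS; overnight 37 °C; cpd 15-pt titration, 5 h 37 °C; CellTiter-Glo 30 min RT; luminescence read; normalised to TOAB and DMSO controls.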

[15] = qHTS assay to identify small molecule agonists of the AP-1 signaling pathway (AID 1159526)
[16] = target: Retinoic acid receptor RXR-alpha (Homo sapiens) (UniProt P19793); assay: qHTS assay to identify small molecule agonists of the RXR signaling pathway (AID 1159527); further: nearly all actives have a fitted effect of over 35% in size
Method in brief: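 Beta-lactamase reporter assay, agonist format. Engineered HEK 293T line, charcoal-stripped FBS at 2%, overnight (16 hr) exposure, fluorescence at 460 and 530 nm after 405 nm excitation.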

[17] = qHTS assay to identify small molecule agonists of the peroxisome proliferator-activated receptor delta (PPARd) signaling pathway - cell viability counter screen (AID 743211; active means well fitted curve in the direction sought with a large enough effect in the repeat runs; an effect the other way counts as inactive or inconclusive; further: nearly all actives have a fitted effect of over 55% in size)
Method in brief: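 Luminescent ATP viability assay (CellTiter-Glo, 30 min RT) in UAS-bla HEK293H cells carrying the PPAR delta reporter construct, 3000 cells/well, after a 17 h compound treatment at 37 C.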

[18] = target: Bile acid receptor (Homo sapiens) (UniProt Q96RI1); assay: qHTS assay to identify small molecule antagonists of the farnesoid-X-receptor (FXR) signaling pathway (AID 743217; active means well fitted inhibition curve with a large enough effect in the signal ratio in the repeat runs, not every such curve was filed as active; the % refers to the signal ratio)
Method in brief: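 FXR-UAS-bla HEK 293T cells pre-incubated 5 h at 37 °C, then exposed to compounds with chenodeoxycholic acid (50 uM final) for 16 h at 37 °C. Beta-lactamase reporter read by LiveBLAzer B/G FRET substrate fluorescence after 2 h at room temperature.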

[19] = qHTS assay to identify small molecule agonists of the farnesoid-X-receptor (FXR) signaling pathway - cell viability counter screen (AID 743218; active means well fitted curve in the direction sought with a large enough effect in the repeat runs; an effect the other way counts as inactive or inconclusive; further: nearly all actives have a fitted effect of over 45% in size)
Method in brief: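 FXR-UAS-bla HEK 293T cells, plated 5 h at 37 C, were exposed to compounds for 16 h at 37 C. CellTiter-Glo was then added to the same wells as the bla readout; luminescence read after 30 min at room temperature.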

[20] = target: Bile acid receptor (Homo sapiens) (UniProt Q96RI1); assay: qHTS assay to identify small molecule agonists of the farnesoid-X-receptor (FXR) signaling pathway (AID 743220; active means well fitted activation curve with a large enough effect in the signal ratio in the repeat runs, not every such curve was filed as active; the % refers to the signal ratio)
Method in brief: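 Beta-lactamase reporter under UAS control in GeneBLAzer FXR HEK 293T cells (5000/well) measured with LiveBLAzer FRET substrate after 2 h at room temperature. Compound exposure lasted 16 h at 37C.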

Measured: Potency

Peroxisome proliferator-activated receptor delta (Homo sapiens), sequence (Q03181 whole entry, looked up): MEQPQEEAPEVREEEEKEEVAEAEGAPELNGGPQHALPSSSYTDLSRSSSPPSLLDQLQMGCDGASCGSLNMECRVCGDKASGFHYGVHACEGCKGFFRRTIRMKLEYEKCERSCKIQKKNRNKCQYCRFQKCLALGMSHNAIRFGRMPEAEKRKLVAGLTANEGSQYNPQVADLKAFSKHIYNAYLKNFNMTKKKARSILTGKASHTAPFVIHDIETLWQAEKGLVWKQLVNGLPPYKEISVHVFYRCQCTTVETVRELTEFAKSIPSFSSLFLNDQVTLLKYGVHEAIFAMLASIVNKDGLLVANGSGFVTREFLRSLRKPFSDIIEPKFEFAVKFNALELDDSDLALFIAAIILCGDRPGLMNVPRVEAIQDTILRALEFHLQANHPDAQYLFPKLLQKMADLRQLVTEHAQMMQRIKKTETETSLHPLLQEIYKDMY
Retinoic acid receptor RXR-alpha (Homo sapiens), sequence (P19793 whole entry, looked up): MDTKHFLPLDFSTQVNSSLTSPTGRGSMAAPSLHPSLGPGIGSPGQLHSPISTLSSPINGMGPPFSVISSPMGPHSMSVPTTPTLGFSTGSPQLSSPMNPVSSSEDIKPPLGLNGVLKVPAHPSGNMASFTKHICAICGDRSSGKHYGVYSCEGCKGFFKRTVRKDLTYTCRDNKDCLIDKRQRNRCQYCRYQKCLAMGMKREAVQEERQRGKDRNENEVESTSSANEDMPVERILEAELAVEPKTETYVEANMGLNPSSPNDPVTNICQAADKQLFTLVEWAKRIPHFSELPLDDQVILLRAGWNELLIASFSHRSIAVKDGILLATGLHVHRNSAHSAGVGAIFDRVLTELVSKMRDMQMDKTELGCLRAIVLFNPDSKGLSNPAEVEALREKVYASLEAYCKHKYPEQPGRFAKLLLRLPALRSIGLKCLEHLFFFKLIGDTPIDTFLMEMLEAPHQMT
Vitamin D3 receptor (Homo sapiens), sequence (P11473 whole entry, looked up): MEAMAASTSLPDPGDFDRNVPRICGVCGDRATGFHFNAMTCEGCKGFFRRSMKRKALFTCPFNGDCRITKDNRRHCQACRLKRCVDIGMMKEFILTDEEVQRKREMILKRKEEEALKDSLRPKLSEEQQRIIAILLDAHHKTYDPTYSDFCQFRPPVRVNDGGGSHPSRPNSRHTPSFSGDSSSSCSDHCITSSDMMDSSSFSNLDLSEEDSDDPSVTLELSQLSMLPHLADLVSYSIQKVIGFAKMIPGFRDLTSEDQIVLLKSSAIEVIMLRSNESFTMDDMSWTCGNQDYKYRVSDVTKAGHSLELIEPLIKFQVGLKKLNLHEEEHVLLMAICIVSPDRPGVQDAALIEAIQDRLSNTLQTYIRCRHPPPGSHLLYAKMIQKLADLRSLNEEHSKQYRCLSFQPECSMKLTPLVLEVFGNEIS
Bile acid receptor (Homo sapiens), sequence (Q96RI1 whole entry, looked up): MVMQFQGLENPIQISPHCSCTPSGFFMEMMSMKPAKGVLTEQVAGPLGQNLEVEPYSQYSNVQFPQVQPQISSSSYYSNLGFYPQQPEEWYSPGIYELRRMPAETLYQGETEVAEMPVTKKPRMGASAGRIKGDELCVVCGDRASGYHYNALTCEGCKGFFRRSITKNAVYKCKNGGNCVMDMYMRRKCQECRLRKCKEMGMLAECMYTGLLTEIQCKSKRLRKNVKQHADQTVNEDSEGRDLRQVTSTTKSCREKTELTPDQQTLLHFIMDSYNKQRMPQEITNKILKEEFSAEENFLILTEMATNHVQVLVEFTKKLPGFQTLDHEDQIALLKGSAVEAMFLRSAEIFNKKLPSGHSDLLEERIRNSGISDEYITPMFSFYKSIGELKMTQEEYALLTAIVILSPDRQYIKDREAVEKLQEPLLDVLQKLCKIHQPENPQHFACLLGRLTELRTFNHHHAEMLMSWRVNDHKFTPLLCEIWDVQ

C=CC(=O)NC(C)(C)CC(C)=O
not listed: [17] | [18] | [19] | [20]
inactive: all other assays above

Oc1cccc(Cl)c1
not listed: [1] | [2] | [3] | [7] | [8] | [20]
inactive: all other assays above

CCCCC(CC)CO[N+](=O)[O-] (stereo not given)
not listed: [6] | [8] | [16] | [18] | [20]
inactive: all other assays above

O=S(=O)(c1ccccc1)c1ccccc1
not listed: [2] | [5] | [6] | [17] | [20]
inactive: all other assays above

O=C(O)C(Cl)(Cl)Br
not listed: [2] | [8] | [17]
inactive: all other assays above

O=C(O)c1ccc(=O)[nH]c1
not listed: [1] | [3] | [5] | [17] | [18] | [20]
inactive: all other assays above

OCC1CO1 (stereo not given)
not listed: [16] | [19] | [20]
inactive: all other assays above

C1CCNCC1
not listed: [7] | [17] | [18] | [20]
inactive: all other assays above

CC(C)(c1ccccc1)c1cc(-n2nc3ccccc3n2)c(O)c(C(C)(C)c2ccccc2)c1
not listed: [17] | [18] | [20]
inactive: all other assays above

CCCCCl
not listed: [4] | [6] | [16] | [17]
inactive: all other assays above

CN1CC[C@]23c4c5ccc(O)c4O[C@H]2[C@@H](O)CC[C@H]3[C@H]1C5
not listed: [1] | [3] | [16] | [18] | [20]
inactive: all other assays above

CCCC[N+](CCCC)(CCCC)CCCC
not listed: [3] | [6] | [8] | [16] | [18] | [19] | [20]
inactive: all other assays above
